Here are results for 54 molecules from ChEMBL document CHEMBL4513216, “Probing the Open Global Health Chemical Diversity Library for Multistage-Active Starting Points for Next-Generation Antimalarials” (ACS Infect Dis, 2020).

About 8,600 (12%) of roughly 69,000 compounds showed an effect of 50% or more. The sample holds strong results, similar compounds and a random draw of the others, so the mix is not that of the screen.

This assay concerns Plasmodium berghei. Nature of the assay: Screen against P. berghei liver stage (PbLuc), transformed with Luciferase, at 10uM. The format is functional, HepG2. The conditions noted are these: tested at 10 uM.
For `CCc1[nH]ncc1C(=O)N1CCCC(n2ccnc2C)C1` (centres undefined), the INHIBITION is given as 7.12%.

With `O=C(c1ccc(-c2cccc3c2CCNC3)o1)N1CCCC1`, the INHIBITION came out at 9.56%.

Turning to `Cc1ccc2c(n1)N(Cc1csc(C)n1)CCN(C1CCOC1)C2` (centres undefined), the INHIBITION amounted to 28.2%.

As for `CCN(CC(=O)NC(C)C)S(=O)(=O)N1CCCC(C)C1` (centres undefined), the INHIBITION is recorded as -13.4%.

As to `Cn1ccnc1CN1CCc2ncnc(N3CCCC(C#N)C3)c2CC1` (centres undefined), the INHIBITION worked out at 11.3%.

For `c1nc2n(c1CN1CCOCC1)CCN(C1CCOC1)CC2` (centres undefined), the INHIBITION is -52.3%.

Turning to `Cc1cnn(C2CCCN(C(=O)c3ccc(N4CCCC4)nc3)C2)c1` (centres undefined), the INHIBITION is given as 19.6%.

As for `COc1cc2c(cc1CNCc1ccnc(-n3cccn3)c1)OC(C)C2` (centres undefined), the INHIBITION is 67.8%.

As for `CCS(=O)(=O)NCC1Cn2nnc(-c3ccccc3)c2CO1` (centres undefined), the INHIBITION was 54.4%.

On to `Cc1ccnc(NC(=O)c2ccc(Cl)o2)c1`, for which the INHIBITION is given as 32.4%.

Turning to `O=C(NC1CC1)[C@H]1COC[C@H]2CN(c3ncc(F)cn3)C[C@H]21`, the INHIBITION turned out to be 58.5%.

With `Cc1cccc(CN2CC[C@@H]3[C@@H]2CCN3C(=O)c2cnoc2C)n1`, the INHIBITION was determined as -17%.

Take `CCc1c(C)n(CC(=O)OC)c2nc3ccccc3n2c1=O`: the INHIBITION came to 15%.

As to `O=C(Cc1ccc(F)cc1Cl)N[C@@H]1CCNC[C@H]1O`, the INHIBITION is 4.59%.

As for `Nc1nc(CC(=O)N2CCCC(CCc3cccc(F)c3)C2)cc(=O)[nH]1` (centres undefined), the INHIBITION was 7.3%.

On to `O=C(c1ccc(F)cc1)N1CCN2C[C@H](OCc3ccccn3)C[C@H]2C1`, for which the INHIBITION was determined as -1.71%.

As for `OCCNc1cc(-c2ccccc2)ncn1`, the INHIBITION is recorded as 47.1%.

For the molecule `Cc1cc(C)n(-c2ccccc2NC(=O)NCCS(=O)(=O)CC(C)C)n1`, the INHIBITION is 32.5%.

In the case of `CN1CCCN(C(=O)c2ccnn2-c2ccc3ccccn23)CC1`, the INHIBITION amounted to 53.9%.

On to `CCc1nc(CN2CCCN(c3ncnc4sccc34)CC2)no1`, for which the INHIBITION is 95.1%.

`N#Cc1ccc(C(=O)NS(=O)(=O)c2ccc(F)c(F)c2)cc1`: the INHIBITION is 58.3%.

As for `CCC(NC(=O)C1CCN(S(C)(=O)=O)CC1)c1ccc(OC)c(C)c1` (centres undefined), the INHIBITION was 23.5%.

With `Cc1cc(C)c2cc(CNC3CCCCC3)c3nn(C)c(=O)n3c2c1`, the INHIBITION is on record as 73.8%.

Take `CC(C)CCN1Cc2c(C(=O)O)ncn2-c2ccccc2S1(=O)=O`: the INHIBITION came out at 31.8%.

In the case of `CCNC(=O)N1CCC(NC(=O)NCCc2cc(F)cc(F)c2)C1` (centres undefined), the INHIBITION was 57.3%.

For `CC(C)N1C(=O)CN(CCOCCO)CC1(C)C`, the INHIBITION is given as 23.1%.

`COCc1ncn2c1CN(S(=O)(=O)c1cccc(F)c1)CC2`: the INHIBITION is listed as -58.3%.

Take `CC(C)c1nnc2n1CCN(Cc1cc(Cl)c3c(c1)OCCO3)C2`: the INHIBITION is listed as 10.1%.

On to `Cc1cc(C(F)(F)F)n2nc(C3CCCN(S(C)(=O)=O)C3)cc2n1` (centres undefined), for which the INHIBITION was 26.475%.

On to `CCNC(=O)NCCc1csc(N2CCCC2)n1`, for which the INHIBITION is 39.7%.

In the case of `Cn1nccc1C1CCN(CC(O)c2cccc(F)c2)CC1` (centres undefined), the INHIBITION is 20.9%.

With `NC(=O)C1(CCCc2ccncc2)CCCN1` (centres undefined), the INHIBITION is 1.5%.

On to `CC(=O)Cc1c(C)nn(-c2cncc(C(N)=O)c2)c1C`, for which the INHIBITION was determined as -27.5%.

`Cc1nc2cc(C(=O)N3CCCC(n4ccnc4)C3)ccc2n1C` (centres undefined): the INHIBITION was 33.3%.

For the molecule `O=C(NCC1(O)CCc2ccccc2C1)c1cccs1` (centres undefined), the INHIBITION amounted to 36.3%.

Consider `Cn1nc(C(=O)N2CCCC2)c2c1CN(CC1CCOCC1)C2`, for which the INHIBITION was determined as 21.6%.

In the case of `CC(C)C(=O)NCCNC(=O)C12CCC(=O)N1c1cc(Cl)ccc1S2` (centres undefined), the INHIBITION worked out at 57.6%.

Take `CC(c1ccon1)N(C)S(=O)(=O)NCc1ccccc1` (centres undefined): the INHIBITION was 50.9%.

On to `N#Cc1nccnc1N1CCC(Cc2ccccc2)C1` (centres undefined), for which the INHIBITION is 0.672%.

Turning to `CC(C)Nc1nc(N2CCCC2)nc2c1CN(S(C)(=O)=O)CC2`, the INHIBITION stood at -29%.

In the case of `CNC(=O)c1ccc(C2CN(C(=O)c3coc(C)n3)CCO2)nc1` (centres undefined), the INHIBITION stood at -24.1%.

For the molecule `Cc1ccc(CC(=O)N2CCCC2Cn2nc(C)cc2C)cn1` (centres undefined), the INHIBITION worked out at 33.7%.

For the molecule `CNC(=O)[C@@H]1C[C@@H](N)CN1C(=O)CCSCc1ccc(F)cc1`, the INHIBITION is 9.63%.

`COc1ccc(CC(C)(O)CNC(=O)Cc2cccs2)cc1` (centres undefined): the INHIBITION is given as 40.7%.

`CC(C#N)(NC(=O)c1ccc(C#N)cc1)C1CC1` (centres undefined): the INHIBITION was 2.45%.

Regarding `CCCc1cnc(C)nc1N1CCC(Cn2cc(CO)nn2)CC1`, the INHIBITION came out at 50.2%.

On to `COC1COC2(CCN(Cc3cccc(C#N)c3)CC2)C1` (centres undefined), for which the INHIBITION is given as -23.8%.

For the molecule `O=C(Cc1cccc(O)c1)N1CCCC(OCc2cccnc2)C1` (centres undefined), the INHIBITION is given as 36.2%.

On to `O=C(c1ccccc1F)N1CCN(c2ccc(-n3cccn3)nn2)CC1`, for which the INHIBITION amounted to 0.472%.

`NC1CCC(CN2CCCn3nc(CNC(=O)C4CCC4)cc3C2)CC1` (centres undefined): the INHIBITION is recorded as 18.4%.

On to `COCCN1CCN(C(=O)N2CCCC2)Cc2ccc(C)nc21`, for which the INHIBITION was determined as 62.5%.

`CN1CCN(CCNC(=O)C(OC2CCCC2)c2ccccc2)CC1` (centres undefined): the INHIBITION stood at 35.2%.

Regarding `NC(=O)c1ccc(C(=O)N2CCCCC2Cn2cccn2)s1` (centres undefined), the INHIBITION is 53.9%.

On to `Cc1nc(C)n(CC2CCCN2CC(=O)NCCC#N)n1` (centres undefined), for which the INHIBITION is 8.38%.
